Measured values: paper PMC7819943, “Rice protein-binding microarrays: a tool to detect cis-acting elements near promoter regions in rice”
In all, about 68,000 sequences were measured (“fluorescence intensity (a.u.)”: median about 9,100, highest 2% from about 16,000 on). This excerpt belongs to a sample that is enriched for the highest values.

Target: OsWRKY34 (Oryza sativa, UniProt Q0JBA9 1-250)
Assay: protein-binding microarray (RPBM); PBS, 2% BSA, 51.3 ng/ul salmon testes DNA, 50 uM zinc acetate, 200 nM TF, 25 C, 1 h; high values mean tight binding
Conditions: protein: recombinant; tags: N-terminal polyhistidine and DsRed monomer fusion (pET32a); label: CyDye5-dUTP incorporated in the synthesized complementary strand; 3' TTTTT single-stranded linker to array surface; dsDNA, one strand shown
How it was run: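 Transcription factors were made in E. coli BL21-CodonPlus as N-terminal fusions to a polyhistidine tag and DsRed, then purified on Ni–NTA. After primer extension with Cy5-dUTP and blocking with 2% BSA, a custom Agilent array was exposed for 1 h at 25 °C to 200 nM protein in PBS, 2% BSA, salmon testes DNA and 50 µM zinc acetate. Washed arrays were scanned on an Axon 4000B, and the binding signal is per-feature fluorescence intensity in arbitrary units.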

OsWRKY34, sequence (Q0JBA9 entry or part of it): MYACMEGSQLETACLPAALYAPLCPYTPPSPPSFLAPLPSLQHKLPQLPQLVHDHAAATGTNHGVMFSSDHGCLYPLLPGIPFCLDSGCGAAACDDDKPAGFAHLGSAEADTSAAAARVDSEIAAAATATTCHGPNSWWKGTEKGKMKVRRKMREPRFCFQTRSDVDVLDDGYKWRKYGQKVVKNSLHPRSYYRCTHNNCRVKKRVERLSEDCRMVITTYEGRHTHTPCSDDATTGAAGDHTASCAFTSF

Sequence | binding signal
GTGTGTGCCTCCTTTTCTCTTCTTCAGTTTTCAACTCAAACGGAGTCACCTAGTGCAG | 9440 fluorescence intensity (a.u.)
CGCTACCGGGTTGACTTTTTCCTATCCGTTTCTGGTCCGGCGGAGTCACCTAGTGCAG | 22800 fluorescence intensity (a.u.)
ACCTTCGGTGTACTTTTTCCTTAGTCTGCCGGCTTATTTACGGAGTCACCTAGTGCAG | 9490 fluorescence intensity (a.u.)
GTATAACGCCGTTGACTTTTTAACCAATGTTTGACCATTCCGGAGTCACCTAGTGCAG | 40400 fluorescence intensity (a.u.)
AGGAGATGCGGTAGTTTTTTTGGTACTGCGTGCGGTGGGGCGGAGTCACCTAGTGCAG | 8400 fluorescence intensity (a.u.)
CTTAGGTCAACACCGAAAACTAATCACCATGTTGACTTTGCGGAGTCACCTAGTGCAG | 9710 fluorescence intensity (a.u.)
TTTTTTTCTCCTCATTATTCTTCTTTTCTTTCTCTATATTCGGAGTCACCTAGTGCAG | 9180 fluorescence intensity (a.u.)
ACCTCTTATTTGACTTTTTCACTATTTTGAAATACGAAAACGGAGTCACCTAGTGCAG | 9360 fluorescence intensity (a.u.)
CCATTCCTCTGTTTACCTCTGCTCTGTATACATACTCCGGCGGAGTCACCTAGTGCAG | 9220 fluorescence intensity (a.u.)
GGCGGGGCGGATCCGAGGGGCGAAGTGGGTCGGGCGGCGGCGGAGTCACCTAGTGCAG | 9480 fluorescence intensity (a.u.)
CGTTTCTCTTTCTTTCTTCCCTTCGGTTTCTCCTCCTCTCCGGAGTCACCTAGTGCAG | 10600 fluorescence intensity (a.u.)
ATTTTAATGTATGACGCCGTTGACTTTTTGTCCAACGTTTCGGAGTCACCTAGTGCAG | 25600 fluorescence intensity (a.u.)
ACTGCTGCTGCATCGGCGCCTTCACCAAGATGTCAACGGACGGAGTCACCTAGTGCAG | 8350 fluorescence intensity (a.u.)
AGTTTTTCTAGTCCTTCTTAATGCATGTGTCACCTTCTAACGGAGTCACCTAGTGCAG | 10300 fluorescence intensity (a.u.)
AATATTTTTTTTTACTGTTTTCACTTTGACCATTAATATTCGGAGTCACCTAGTGCAG | 9790 fluorescence intensity (a.u.)
GTTTGACACTTTTAGTACGTGTTTGACCATTTGTTTTATTCGGAGTCACCTAGTGCAG | 10200 fluorescence intensity (a.u.)
TCATTTTGTATTTTGTTGTCTCTGTCTTGCTGTTCCCTCGCGGAGTCACCTAGTGCAG | 8810 fluorescence intensity (a.u.)
AAACAGTTTGACTTTGACTAAAGTTAAAACGTCTTATAACCGGAGTCACCTAGTGCAG | 10900 fluorescence intensity (a.u.)
TCTTGTATTCTCCACTAGTCTTGGGTCATCCATTCTTCAGCGGAGTCACCTAGTGCAG | 8550 fluorescence intensity (a.u.)
TCCTTTTGCTTTCTTTCTTTTGTGTTTTTCAAATTTCTACCGGAGTCACCTAGTGCAG | 9810 fluorescence intensity (a.u.)
GTACATACCCGTATTATTTATCTGTCGCTATGTAGGATTTCGGAGTCACCTAGTGCAG | 10500 fluorescence intensity (a.u.)
GTATTCCTACTTGAACTCTTCTTTTACTTTATTTTTCTAACGGAGTCACCTAGTGCAG | 10600 fluorescence intensity (a.u.)
CGATCCCACCGACTCCCGGCCACCTCTGCTTCCCCGGCGACGGAGTCACCTAGTGCAG | 9140 fluorescence intensity (a.u.)
ATACTGTCATAGGATCTCGAGTACACCTGTTTTACAAGTTCGGAGTCACCTAGTGCAG | 8860 fluorescence intensity (a.u.)

Sequence | binding signal
ATAACCAACATATTTAGCCTACAATTAAATATTTACTATACGGAGTCACCTAGTGCAG | 8390 fluorescence intensity (a.u.)
TCTCGGGCCGAAACGGTCAACGCGTTTACCGGTGGCATAACGGAGTCACCTAGTGCAG | 17500 fluorescence intensity (a.u.)
TATATATATATATATATATATATATATATATAAGGTTTGACGGAGTCACCTAGTGCAG | 17300 fluorescence intensity (a.u.)
GGTTTGTTTGTCAACCTCGGGGTGGTTGGGTACTTGGGTTCGGAGTCACCTAGTGCAG | 11000 fluorescence intensity (a.u.)
GGTGCGGGGTGGCGGTGCTCGGCCACAGCGGCGCGCGGGGCGGAGTCACCTAGTGCAG | 8130 fluorescence intensity (a.u.)
GTCTTATTGTGGTTGGGAGTTTAACGGTGTACCGAAGAAACGGAGTCACCTAGTGCAG | 8780 fluorescence intensity (a.u.)
GCGGCGCGGCGGGGAGGAGGGAGGGGTGGCGTTGAGGTGGCGGAGTCACCTAGTGCAG | 19300 fluorescence intensity (a.u.)
ATATGTTTAAAAAAGTCAACGGCGTCAAACATTTAGGGATCGGAGTCACCTAGTGCAG | 18600 fluorescence intensity (a.u.)
GATTAGGGTTGTTGCCGGGGTTTGTTTGGTGTTGCGGCGGCGGAGTCACCTAGTGCAG | 8510 fluorescence intensity (a.u.)
CAGGGCCATGTTCGCTGATACATTGTGTTGGATTGCACTGCGGAGTCACCTAGTGCAG | 8030 fluorescence intensity (a.u.)
CGCCTGTCAAATCCTAGTCAGGGAATCTGTCTTCCATCTACGGAGTCACCTAGTGCAG | 9100 fluorescence intensity (a.u.)
GAGAGAGGAAGAACAGTACGTGTCTAGGGGCATTTTGGTACGGAGTCACCTAGTGCAG | 9700 fluorescence intensity (a.u.)
GACTTTTTAGTACGTGTTTGACCATTCGTCTTATTCAAAACGGAGTCACCTAGTGCAG | 11900 fluorescence intensity (a.u.)
GTGCCACTCTGTCTCTTCCGTCCATAGCGCCGTCGTCTTCCGGAGTCACCTAGTGCAG | 17300 fluorescence intensity (a.u.)
CGTTTCAAAATGTTTGACACCGTTGACTTTTTAGTACATGCGGAGTCACCTAGTGCAG | 35900 fluorescence intensity (a.u.)
TTCATTTTCAATTCCCGTCCTCATTCTTCTTATGATATTTCGGAGTCACCTAGTGCAG | 8930 fluorescence intensity (a.u.)
AAGGATATAAGGGTGGTTGAGGGGTAGAATAGGAAGAAATCGGAGTCACCTAGTGCAG | 9360 fluorescence intensity (a.u.)
AGAGGGATGGGTGTTTGATTGGAGTGGGTTGGGAGCCATGCGGAGTCACCTAGTGCAG | 9390 fluorescence intensity (a.u.)
CTTATCTCTCTCGTTTTCCACGCACACGTTTTTCAAACCGCGGAGTCACCTAGTGCAG | 8940 fluorescence intensity (a.u.)
GGTATCTGTTGCTGCTTGCTGGTTCTCGTGCTATTGTTCTCGGAGTCACCTAGTGCAG | 19900 fluorescence intensity (a.u.)
ACTTCCCATTGTTGTTGCCATCGCCGCCGCCGCCGCCGCCCGGAGTCACCTAGTGCAG | 12200 fluorescence intensity (a.u.)
CTGGTCGTCGCTGCTCCGCGTGCCGGTCGGGGTGGGTGGGCGGAGTCACCTAGTGCAG | 20100 fluorescence intensity (a.u.)
CGCCGTTGACTTTTTAAAATTTGTTTGACCGTTCGTCTTACGGAGTCACCTAGTGCAG | 30700 fluorescence intensity (a.u.)
GCACTACCTTCACCATTTTTTTTGATTTTTTTCTTTTTTTCGGAGTCACCTAGTGCAG | 8270 fluorescence intensity (a.u.)
